High-throughput results as filed in PubChem BioAssay.
TGFb inhibitor = TGF-b pathway inhibition. HepG2 CAGA-GFP TGF-b/SMAD3 reporter, GFP fluorescence, 18 h; TGF-beta stimulated, 500 pg/mL final. Potency, µM (top dose mostly 46.1 µM), usual class: inhibitors. 410,000 compounds, 1.2% hits; note: nearly all actives have a fitted effect of over 65% in size
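HEPG2 CAGA-GFP, 1000 cells/well; 2 h settle, 37 C; cpd via pin tool; TGF-b 500 pg/mL final; 18 h, 37 C; GFP imaging ex488/em500-530; %Activity normalised to -TGF-b and +DMSO controls; CRC fit, curve class.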
TDP1 cell CPT = DT40-hTDP1 cell growth loss with CPT | chicken DT40 Tdp1-/-;hTDP1 cells + 20 nM CPT, ATP luminescence, 48 h | Potency, µM (highest dose often 46.2 µM), hits mostly inhibitors | AID 686979 | 420,000 compounds, 12% hits; note: nearly all actives have a fitted effect of over 55% in size
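Cell growth measured by CellTiter-Glo luminescence after a minimum 48 h, 37 C compound exposure with 20 nM CPT in Tdp1-knockout DT40 cells stably expressing hTDP1, seeded 400/well; qHTS titration format.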
HT1080 IDH1KD tx = kills HT-1080 cells with IDH1 knockdown; Potency, µM (doses to about 46.1 µM), most hits filed as cytotoxic; HT-1080 IDH1 knockdown viability, ATP luminescence, 48 h; 360,000 compounds, 2% hits
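Luminescent ATP read-out (CellTiter-Glo, 10 min at room temperature) after 48 h compound exposure at 37 °C gave viability of IDH1-knockdown HT-1080 cells. Activity was normalised to DMSO and cell-free wells, then fitted as concentration-response curves.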
TDP1 cell noCPT = qHTS for Inhibitors of human tyrosyl-DNA phosphodiesterase 1 (TDP1): qHTS in cells in absence of CPT. DT40 Tdp1-/- hTDP1 cells, no CPT, ATP luminescence, 48 h. Potency, µM (top dose mostly 46.2 µM), usual class: inhibitors. 420,000 compounds, 15% hits. AID 686978, 2013; note: nearly all actives have a fitted effect of over 55% in size
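Growth kinetics read by CellTiter-Glo luminescence after ≥48 hr at 37 °C. Cells: DT40 Tdp1-/- stably carrying human TDP1, 400 per well, compound exposure in the absence of CPT (DMSO vehicle).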
HT1080NT lethal = kills 2HG-producing HT-1080-NT fibrosarcoma cells; HT-1080-NT fibrosarcoma viability, CellTiter-Glo ATP luminescence, 48 h; Potency, µM (titrated, usually from 46.1 µM), usual class: cytotoxic; 360,000 compounds, 1.6% hits;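 note: NT is the 2HG producing partner of a matched IDH1 knockdown line; nearly all actives have a fitted effect of over 55% in size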
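Toxicity toward the 2HG-producing NT line was scored as %Activity, normalised to DMSO and no-cell wells, from CellTiter-Glo luminescence after 48 hours' treatment.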
HepG2 tox = HepG2 cytotoxicity, counter-screen for TGF-b inhibitors | Potency, µM (top dose mostly 46.1 µM), actives largely listed as cytotoxic | 410,000 compounds, 0.76% hits | AID 588856 | HepG2 CAGA-GFP viability, ATP luminescence, 18 h
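CellTiter-Glo luminescence gave cytotoxicity after 18 hours at 37 degrees C. The cells were HepG2 CAGA-GFP in 1% FBS DMEM, stimulated with 500 pg/mL TGF-beta after compound addition. %Activity was normalised to no-cell wells (complete cell-killing) and DMSO (no toxicity), and curves were fitted and classified.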
Hits are given with their value. Shown are actives, neighbours in structure and some others; about 17% of the full set was active somewhere. Calls come from the whole dose curve; as a rule, active = well fitted curve in the direction sought with a large enough effect; inconclusive = small, poorly fitted or top-dose-only effect, or another doubt; inactive = no such curve, though single readings can be large; an effect the other way counts as inactive or inconclusive.

Screening CCCCOc1ccc(Cn2c(=O)sc3ccccc32)cc1 returned TGFb inhibitor inconclusive, TDP1 cell CPT inconclusive, TDP1 cell noCPT inconclusive and HepG2 tox inactive.
CC(=O)c1cn(Cc2ccccc2)c(=O)n(Cc2ccc(F)cc2)c1=O was read as TGFb inhibitor inactive, TDP1 cell CPT inactive, HT1080 IDH1KD tx inactive, TDP1 cell noCPT inactive, HT1080NT lethal inactive and HepG2 tox inactive.
`COc1ccc(-c2nc3cnc(OC)nc3n(Cc3cccs3)c2=O)cc1` gave TDP1 cell CPT inactive and TDP1 cell noCPT inconclusive.
For O=C(CCCN1CCN(c2ccccc2)CC1)c1ccc(F)cc1 the results were TGFb inhibitor inactive, TDP1 cell CPT inconclusive, HT1080 IDH1KD tx inactive, TDP1 cell noCPT inconclusive, HT1080NT lethal inactive and HepG2 tox inactive.
COc1cc(C2C(C#N)=C(N)Oc3c2ccc2ccccc32)ccc1OCC(=O)Nc1cccc(C)c1 (stereo not drawn) was read as TGFb inhibitor inactive, TDP1 cell CPT inconclusive, HT1080 IDH1KD tx inactive, TDP1 cell noCPT 16µM, HT1080NT lethal inactive and HepG2 tox inactive.
COc1ccc(NC(=O)c2ccccc2[N+](=O)[O-])cc1 was read as TGFb inhibitor inactive, TDP1 cell CPT inactive, HT1080 IDH1KD tx inactive, TDP1 cell noCPT inactive, HT1080NT lethal inactive and HepG2 tox inactive.
`COc1ccccc1-n1c(SCc2cc(=O)oc3cc(O)ccc23)nc2ccccc2c1=O` gave TGFb inhibitor inconclusive, TDP1 cell CPT 23.1µM, HT1080 IDH1KD tx inactive, TDP1 cell noCPT inconclusive, HT1080NT lethal inactive and HepG2 tox inactive.
Screening O=C(c1nc(-c2ccc(Cl)cc2)n2c1CCCCC2)N1CCN(c2ccccc2)CC1 returned TGFb inhibitor inactive, TDP1 cell CPT inconclusive, TDP1 cell noCPT 21µM and HepG2 tox inactive.
`O=C(/C=C/c1ccc([N+](=O)[O-])s1)N1CCCCC1` gave TGFb inhibitor 13µM, TDP1 cell CPT inconclusive, HT1080 IDH1KD tx 23µM, TDP1 cell noCPT 12µM, HT1080NT lethal inconclusive and HepG2 tox 11µM.
CC(OC(=O)C1=Cc2ccccc2OC1)C(=O)NC(C)(C)C (stereo not drawn) was read as TGFb inhibitor inactive, TDP1 cell CPT inactive, HT1080 IDH1KD tx inactive, TDP1 cell noCPT inconclusive, HT1080NT lethal inactive and HepG2 tox inactive.
Screening Cc1cccc2cc(C#N)c(N3CCN(C)CC3)nc12 returned TGFb inhibitor inactive, TDP1 cell CPT inconclusive, HT1080 IDH1KD tx inconclusive, TDP1 cell noCPT 26µM, HT1080NT lethal inactive and HepG2 tox inactive.
COc1ccc(S(=O)(=O)NCCC(=O)Nc2ccc(C)cc2)cc1 was read as TGFb inhibitor inactive, TDP1 cell CPT inactive, HT1080 IDH1KD tx inactive, TDP1 cell noCPT inconclusive, HT1080NT lethal inactive and HepG2 tox inactive.
O=C1c2cccc(OCC(=O)N3CCCc4ccccc43)c2CCN1Cc1cccnc1 was read as TGFb inhibitor inconclusive, TDP1 cell CPT 23µM, HT1080 IDH1KD tx inactive, TDP1 cell noCPT 9.2µM, HT1080NT lethal inactive and HepG2 tox inactive.
For CC(C)(C)c1ccc(OCCCCCCN2CCNCC2)cc1 the results were TGFb inhibitor inconclusive, TDP1 cell CPT 18µM, HT1080 IDH1KD tx 23µM, TDP1 cell noCPT 8.2µM, HT1080NT lethal inconclusive and HepG2 tox inactive.
CCN(CC)S(=O)(=O)c1cccc(C(=O)NC(C(=O)Nc2nnc(C3CC3)s2)C(C)C)c1 (stereo not drawn) was read as TGFb inhibitor inactive, TDP1 cell CPT inactive, HT1080 IDH1KD tx inactive, TDP1 cell noCPT inconclusive, HT1080NT lethal inactive and HepG2 tox inactive.
N#Cc1c(NC(=O)CSc2nnnn2C2CCCCC2)sc2c1CCCC2 was read as TGFb inhibitor inactive, TDP1 cell CPT inconclusive, HT1080 IDH1KD tx inactive, TDP1 cell noCPT 16µM, HT1080NT lethal inactive and HepG2 tox inactive.
For O=C(COC(=O)c1cc([N+](=O)[O-])ccc1NCCO)Nc1cccnc1Cl the results were TGFb inhibitor inactive, TDP1 cell CPT inactive, HT1080 IDH1KD tx inactive, TDP1 cell noCPT inconclusive, HT1080NT lethal inactive and HepG2 tox inactive.
`O=S(=O)(NCC(c1ccco1)S(=O)(=O)c1cccs1)c1ccc(F)c(C(F)(F)F)c1` (stereo not drawn) gave TGFb inhibitor 4.5µM, TDP1 cell CPT inconclusive, TDP1 cell noCPT inconclusive and HepG2 tox inactive.
For CCOc1cccc2sc(N3CCN(C(=O)C(C)(C)C)CC3)nc12 the results were TGFb inhibitor inactive, TDP1 cell CPT inconclusive, TDP1 cell noCPT 20.6µM and HepG2 tox inactive.
CCOc1ccc(C(=O)NCC(=O)N2CCN(Cc3ccccc3)CC2)cc1 was read as TGFb inhibitor inactive, TDP1 cell CPT inactive, HT1080 IDH1KD tx inactive, TDP1 cell noCPT inactive, HT1080NT lethal inactive and HepG2 tox inactive.
CN(CC(=O)NCCc1ccc(Cl)cc1)S(=O)(=O)c1ccc2c(c1)c(=O)n(C)c(=O)n2C was read as TGFb inhibitor inactive, TDP1 cell CPT inconclusive, HT1080 IDH1KD tx inactive, TDP1 cell noCPT inconclusive, HT1080NT lethal inactive and HepG2 tox inactive.
COc1ccc(NC(=O)COC(=O)CCC(=O)c2cccs2)cc1OC was read as TGFb inhibitor inactive, TDP1 cell CPT inactive, HT1080 IDH1KD tx inactive, TDP1 cell noCPT inactive, HT1080NT lethal inactive and HepG2 tox inactive.
For Cc1occc1C(=O)N1CCCC(CO)(Cc2ccc(F)cc2F)C1 (stereo not drawn) the results were TGFb inhibitor inactive, TDP1 cell CPT inactive, HT1080 IDH1KD tx inactive, TDP1 cell noCPT inactive, HT1080NT lethal inactive and HepG2 tox inactive.
Screening O=C(CSc1nc2ccncc2[nH]1)Nc1ccccc1C(F)(F)F returned TGFb inhibitor inactive, TDP1 cell CPT inconclusive, HT1080 IDH1KD tx inactive, TDP1 cell noCPT 15µM, HT1080NT lethal inactive and HepG2 tox inactive.
`CCN(CC)C(=O)c1[nH]cnc1C(=O)NCCCCCNC(=O)OC(C)(C)C` gave TGFb inhibitor inactive, TDP1 cell CPT inactive, HT1080 IDH1KD tx inactive, TDP1 cell noCPT inactive, HT1080NT lethal inactive and HepG2 tox inactive.
For COc1ccccc1OCC(=O)Nc1ccc(N2CCCCC2)cc1 the results were TGFb inhibitor inactive, TDP1 cell CPT inconclusive, HT1080 IDH1KD tx inactive, TDP1 cell noCPT inactive, HT1080NT lethal inactive and HepG2 tox inactive.
`O=C(Cn1cnc2c(NCc3ccccc3)ncnc21)NCc1ccccc1` gave TGFb inhibitor inactive, TDP1 cell CPT 4.1µM, HT1080 IDH1KD tx 6.5µM, TDP1 cell noCPT 2.9µM, HT1080NT lethal 8.2µM and HepG2 tox inactive.
`O=C(CNc1ccc(Br)cc1)NNC1=NCCC1` gave TGFb inhibitor inactive, TDP1 cell CPT inactive, HT1080 IDH1KD tx inactive, TDP1 cell noCPT inactive, HT1080NT lethal inactive and HepG2 tox inactive.
